Data from PubChem BioAssay AID1159580 (chemical genetic matrix, 2015).
The whole screen tested about 5,500 compounds, of which about 2,000 (36%) were called active. About 18% were inconclusive and are not listed. No stated cut-off is given here; in the data, active means normalized growth mostly below about 0.91 (no sharp cut-off); inconclusive means no clear call, values can overlap the other calls; inactive means mostly above about 0.92. This is one part of the list.

Test: chemical genetic growth profiling, strain panel (AID 1159580);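 further: tested at 20 µM; growth read once vehicle control cultures reached saturation at 30 °C; 1 = growth at the plate median or of vehicle wells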
Conditions: growth OD

Measured: normalized growth

NC(=NCCC[C@H](N)C(=O)O)N[N+](=O)[O-]
inactive: S. cerevisiae deletion strains, locus YJL187C, strain SWE1 (second series), stronger effect = lower value 0.983 | S. cerevisiae deletion strains, locus YJR043C, strain POL32, stronger effect = lower value 0.995 | S. cerevisiae deletion strains, locus YKL009W, strain mrt4, stronger effect = lower value 1 | S. cerevisiae deletion strains, locus YKL068W, stronger effect = lower value 0.997 | S. cerevisiae deletion strains, locus YKL085W, strain MDH1 (second series), stronger effect = lower value 0.982 | S. cerevisiae deletion strains, locus YKL085W, strain MDH1, stronger effect = lower value 0.982 | S. cerevisiae deletion strains, locus YKL160W, strain elf1, stronger effect = lower value 1.01 | S. cerevisiae deletion strains, locus YKL190W, strain CNB1, stronger effect = lower value 0.99 | S. cerevisiae deletion strains, locus YKR001C, strain vps1, stronger effect = lower value 0.98 | S. cerevisiae deletion strains, locus YKR026C, strain gcn3, stronger effect = lower value 1.01 | S. cerevisiae deletion strains, locus YKR091W, strain srl3, stronger effect = lower value 1.02 | S. cerevisiae deletion strains, locus YLL001W, strain dnm1, stronger effect = lower value 1.02 | S. cerevisiae deletion strains, locus YLL026W, stronger effect = lower value 1.02 | S. cerevisiae deletion strains, locus YLL041C, strain sdh2, stronger effect = lower value 1.02 | S. cerevisiae deletion strains, locus YLR027C, strain aat2, stronger effect = lower value 1.03 | S. cerevisiae deletion strains, locus YLR039C, strain RIC1, stronger effect = lower value 0.971 | S. cerevisiae deletion strains, locus YLR058C, strain SHM2, stronger effect = lower value 1.01 | S. cerevisiae deletion strains, locus YLR102C, strain apc9, stronger effect = lower value 1.01 | S. cerevisiae deletion strains, locus YLR221C, strain rsa3, stronger effect = lower value 0.985 | S. cerevisiae deletion strains, locus YLR258W, strain gsy2, stronger effect = lower value 1.02 | S. cerevisiae deletion strains, locus YLR262C, strain YPT6 (second series), stronger effect = lower value 1.04 | S. cerevisiae deletion strains, locus YLR262C, strain YPT6, stronger effect = lower value 1.06 | S. cerevisiae deletion strains, locus YLR268W, strain sec22, stronger effect = lower value 1 | S. cerevisiae deletion strains, locus YLR320W, strain mms22, stronger effect = lower value 1.03 | S. cerevisiae deletion strains, locus YLR330W, strain CHS5, stronger effect = lower value 1.01 | S. cerevisiae deletion strains, locus YLR342W, strain FKS1 (second series), stronger effect = lower value 1.03 | S. cerevisiae deletion strains, locus YLR342W, strain FKS1, stronger effect = lower value 1.02 | S. cerevisiae deletion strains, locus YLR357W, strain rsc2, stronger effect = lower value 1.06 | S. cerevisiae deletion strains, locus YLR370C, strain arc18, stronger effect = lower value 1.02 | S. cerevisiae deletion strains, locus YLR371W, strain rom2, stronger effect = lower value 0.997 | S. cerevisiae deletion strains, locus YLR384C, strain iki3, stronger effect = lower value 1.03 | S. cerevisiae deletion strains, locus YLR418C, strain cdc73, stronger effect = lower value 1.04 | S. cerevisiae deletion strains, locus YML016C, strain PPZ1, stronger effect = lower value 1 | S. cerevisiae deletion strains, locus YML032C, strain rad52, stronger effect = lower value 0.989 | S. cerevisiae deletion strains, locus YML120C, strain ndi1, stronger effect = lower value 1.02 | S. cerevisiae deletion strains, locus YML124C, strain tub3, stronger effect = lower value 1 | S. cerevisiae deletion strains, locus YMR058W, strain fet3, stronger effect = lower value 1.04 | S. cerevisiae deletion strains, locus YMR078C, strain ctf18, stronger effect = lower value 0.997 | S. cerevisiae deletion strains, locus YMR125W, strain sto1, stronger effect = lower value 1.01 | S. cerevisiae deletion strains, locus YMR129W, stronger effect = lower value 1.02 | S. cerevisiae deletion strains, locus YMR205C, strain PFK2, stronger effect = lower value 1.03 | S. cerevisiae deletion strains, locus YMR223W, strain ubp8, stronger effect = lower value 1.05 | S. cerevisiae deletion strains, locus YMR231W, strain pep5, stronger effect = lower value 1.01 | S. cerevisiae deletion strains, locus YMR307W, strain GAS1, stronger effect = lower value 0.982 | S. cerevisiae deletion strains, locus YNL067W, strain RPL9B, stronger effect = lower value 0.973 | S. cerevisiae deletion strains, locus YNL071W, strain lat1, stronger effect = lower value 1.01 | S. cerevisiae deletion strains, locus YNL128W, strain TEP1, stronger effect = lower value 1.01 | S. cerevisiae deletion strains, locus YNL153C, strain GIM3, stronger effect = lower value 0.975 | S. cerevisiae deletion strains, locus YNL209W, strain ssb2, stronger effect = lower value 1.03 | S. cerevisiae deletion strains, locus YNL233W, strain BNI4, stronger effect = lower value 0.968 | S. cerevisiae deletion strains, locus YNL248C, strain rpa49, stronger effect = lower value 1.01 | S. cerevisiae deletion strains, locus YNL271C, strain bni1, stronger effect = lower value 1.01 | S. cerevisiae deletion strains, locus YNL298W, strain CLA4, stronger effect = lower value 1.01 | S. cerevisiae deletion strains, locus YNL307C, strain MCK1, stronger effect = lower value 1.01 | S. cerevisiae deletion strains, locus YNL322C, strain KRE1 (second series), stronger effect = lower value 1.03 | S. cerevisiae deletion strains, locus YNL322C, strain KRE1, stronger effect = lower value 0.994 | S. cerevisiae deletion strains, locus YNR049C, strain mso1, stronger effect = lower value 1.02 | S. cerevisiae deletion strains, locus YNR052C, strain pop2, stronger effect = lower value 1.01 | S. cerevisiae deletion strains, locus YOL006C, strain TOP1, stronger effect = lower value 0.974 | S. cerevisiae deletion strains, locus YOL012C, strain htz1 2.01 | S. cerevisiae deletion strains, locus YOL147C, strain pex11, stronger effect = lower value 1 | S. cerevisiae deletion strains, locus YOR001W, strain rrp6, stronger effect = lower value 1.04 | S. cerevisiae deletion strains, locus YOR061W, strain CKA2, stronger effect = lower value 1 | S. cerevisiae deletion strains, locus YOR069W, strain VPS5, stronger effect = lower value 1.01 | S. cerevisiae deletion strains, locus YOR070C, strain gyp1, stronger effect = lower value 1.02 | S. cerevisiae deletion strains, locus YOR080W, strain dia2, stronger effect = lower value 1.02 | S. cerevisiae deletion strains, locus YOR083W, strain WHI5, stronger effect = lower value 1.03 | S. cerevisiae deletion strains, locus YOR106W, strain vam3, stronger effect = lower value 1.05 | S. cerevisiae deletion strains, locus YOR136W, strain idh2, stronger effect = lower value 0.997 | S. cerevisiae deletion strains, locus YOR144C, strain elg1, stronger effect = lower value 1 | S. cerevisiae deletion strains, locus YOR184W, strain ser1, stronger effect = lower value 1.02 | S. cerevisiae deletion strains, locus YOR265W, strain rbl2, stronger effect = lower value 1.02 | S. cerevisiae deletion strains, locus YOR270C, strain vph1, stronger effect = lower value 1.04 | S. cerevisiae deletion strains, locus YOR290C, strain snf2, stronger effect = lower value 1.02 | S. cerevisiae deletion strains, locus YOR316C, strain cot1, stronger effect = lower value 1.01 | S. cerevisiae deletion strains, locus YPL051W, strain arl3, stronger effect = lower value 1.02 | S. cerevisiae deletion strains, locus YPL055C, strain LGE1, stronger effect = lower value 0.95 | S. cerevisiae deletion strains, locus YPL078C, strain atp4, stronger effect = lower value 1.03 | S. cerevisiae deletion strains, locus YPL106C, strain sse1, stronger effect = lower value 1.04 | S. cerevisiae deletion strains, locus YPL240C, strain hsp82, stronger effect = lower value 1.01 | S. cerevisiae deletion strains, locus YPL241C, strain CIN2, stronger effect = lower value 1 | S. cerevisiae deletion strains, locus YPR119W, strain clb2, stronger effect = lower value 0.997 | S. cerevisiae deletion strains, locus YPR141C, strain kar3, stronger effect = lower value 0.998 | S. cerevisiae deletion strains, locus YPR163C, strain tif3, stronger effect = lower value 0.997 | S. cerevisiae deletion strains, locus YPR167C, strain met16, stronger effect = lower value 0.999 | S. cerevisiae deletion strains, strain wtn01, stronger effect = lower value 1 | S. cerevisiae strains, strain wild type, stronger effect = lower value 1
